Source: PubChem BioAssay (Tox21)
“And” between values parts separate entries of the source, which are not always exact repeats. Identical values can stand only once. Inconclusive results are not listed. Entries that show only a call come without a potency. A number with no mark means an inactive call. The source made the active and inactive calls. Calls come from the whole dose curve; as a rule, active = well fitted curve in the direction sought with a large enough effect in the repeat runs; inconclusive = weak or mixed curves; inactive = no such curve, though single readings can be large; an effect the other way counts as inactive or inconclusive.

Columns and labels:
[1] = A CellTox Green Cytotoxicity Assay to monitor cytotoxicity in HEK293 cells - 40 hour (AID 1224871); note: nearly all actives have a fitted effect of over 45% in size; note: potency is the fitted concentration of half-maximal effect
Procedure, shortened: (§1)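 Cells (HEK293, 600/well) and dye reagent are dispensed together. After 5 h at 37 C, 23 nL compound is pinned in. Plates stay at 37 C for 40 h with fluorescence read at 0h, 8h, 16h, 24h, 32h and 40h.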

[2] = qHTS RealTime-Glo MT Cell Viability Assay in HEK293 cells - 16 hour (AID 1224872); note: nearly all actives have a fitted effect of over 50% in size; note: potency is the fitted concentration of half-maximal effect
Procedure, shortened: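 Homogeneous bioluminescent viability format in HEK293 cells (600 cells/well). Following 5 h at 37 C/5% CO2, 23 nL compound was pintooled; the signal was measured repeatedly during 40 h incubation.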

[3] = A CellTox Green Cytotoxicity Assay to monitor cytotoxicity in HEK293 cells - 24 hour (AID 1224875); note: nearly all actives have a fitted effect of over 45% in size; note: potency is the fitted concentration of half-maximal effect
Procedure, shortened: as §1

[4] = A CellTox Green Cytotoxicity Assay to monitor cytotoxicity in HepG2 cells - 16 hour (AID 1224876); note: nearly all actives have a fitted effect of over 45% in size; note: potency is the fitted concentration of half-maximal effect
Procedure, shortened: (§2)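 Cells and non-lytic dye reagent are dispensed together (600 HepG2 cells/well) and incubated 5 h before DMSO compound transfer. Kinetic fluorescence is then recorded in the same wells during 40 h at 37 C.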

[5] = A CellTox Green Cytotoxicity Assay to monitor cytotoxicity in HepG2 cells - 40 hour (AID 1224879); note: nearly all actives have a fitted effect of over 40% in size; note: potency is the fitted concentration of half-maximal effect
Procedure, shortened: as §2

[6] = qHTS RealTime-Glo MT Cell Viability Assay in HEK293 cells - 0 hour (AID 1224880); note: nearly all actives have a fitted effect of over 45% in size; note: potency is the fitted concentration of half-maximal effect
Procedure, shortened: (§3)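 Real-time viability in HEK293: signal arises when living cells convert a prosubstrate for NanoLuc in the medium, so luminescence tracks viable cell number. Compound (23 nL, DMSO) added 5 h post-seeding; kinetic reads at 0–40 h, 37 C.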

[7] = qHTS RealTime-Glo MT Cell Viability Assay in HEK293 cells - 40 hour (AID 1224874); details: RealTime-Glo luminescence; max response: active compounds read low; note: nearly all actives have a fitted effect of over 50% in size; note: potency is the fitted concentration of half-maximal effect
Procedure, shortened: as §3

[8] = qHTS RealTime-Glo MT Cell Viability Assay in HepG2 cells - 32 hour (AID 1224877); note: nearly all actives have a fitted effect of over 55% in size; note: potency is the fitted concentration of half-maximal effect
Procedure, shortened: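 Cell number in HepG2 cultures estimated from NanoLuc luminescence generated by metabolic reduction of a prosubstrate by living cells. The homogeneous, nonlytic format allowed repeated reads at 0, 8, 16, 24, 32 and 40 h of compound exposure.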

[9] = A CellTox Green Cytotoxicity Assay to monitor cytotoxicity in HepG2 cells - 24 hour (AID 1224878); note: nearly all actives have a fitted effect of over 45% in size; note: potency is the fitted concentration of half-maximal effect
Procedure, shortened: as §2

[10] = qHTS RealTime-Glo MT Cell Viability Assay in HepG2 cells - 8 hour (AID 1224873); note: nearly all actives have a fitted effect of over 55% in size
Procedure, shortened: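 Real-time viability: cells seeded at 600 per well together with NanoLuc and cell-permeant prosubstrate, compounds added after 5 h incubation. Luminescence tracked at 0, 8, 16, 24, 32 and 40 h of exposure.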

Structure (SMILES) | Potency [1] | Potency [2] | Potency [3] | Potency [4] | Potency [5] | Potency [6] | Potency [7] | Potency [8] | Potency [9] | max response [7] | Potency [10]
CCOC(=O)C(C)Oc1ccc(Oc2nc3ccc(Cl)cc3o2)cc1 (centres undefined) | inactive | 21.9 µM (active) | inactive | inactive | inactive | inactive | – | – | – | – | –
Cc1nc2ccccn2c(=O)c1CCN1CCC(C(=O)c2ccc(F)cc2)CC1 | inactive | 4.77 µM (active) | inactive | inactive | – | inactive | 8.49 µM (active) | inactive | inactive | – | –
C=CC(=O)NCOCC(C)C | inactive | inactive | inactive | – | inactive | inactive | – | inactive | inactive | -14% | –
O=C(CCC1CCN(Cc2ccccc2)CC1)c1ccc2c(c1)NCCCC2 | – | 9.52 µM (active) | inactive | inactive | – | inactive | 9.52 µM (active) | inactive | inactive | – | inactive
CC1=CC(O)CC(C)(C)C1 (centres undefined) | – | inactive | inactive | inactive | – | inactive | – | inactive | inactive | 8.3% | inactive
O=c1[nH]c2ccc(S(=O)CCN3CCC(Cc4ccc(F)cc4)CC3)cc2o1 (centres undefined) | inactive | – | inactive | – | – | inactive | – | inactive | inactive | – | –
O=C(c1ccc(O)cc1)c1ccc(Cl)cc1 | – | 25.1 µM (active) | – | inactive | inactive | inactive | 25.1 µM (active) | inactive | inactive | – | –
CC(Cl)C(Cl)Cl (centres undefined) | – | inactive | 42.9 µM (active) | inactive | inactive | inactive | – | inactive | inactive | -7.3% | inactive
O=C(N/N=C/c1ccc([N+](=O)[O-])o1)c1ccc(O)cc1 | – | – | – | inactive | – | – | – | – | inactive | – | –
C/C=C/C=C/CCCCCCCO | – | inactive | inactive | inactive | – | inactive | – | inactive | – | -18.5% | inactive
CN(C)CCOC1=Cc2ccccc2Sc2ccc(Cl)cc21 | – | inactive | inactive | – | – | – | – | 21.3 µM (active) | 23.9 µM (active) | -22.7% | inactive
CCOC(=O)N1CCC(n2c(=O)[nH]c3cc(Cl)ccc32)CC1 | inactive | – | inactive | inactive | inactive | inactive | – | inactive | – | – | –
CN(C)C(=O)Nc1ccc(Oc2ccc(Cl)cc2)cc1 | inactive | – | inactive | inactive | – | inactive | 34.7 µM (active) | inactive | – | – | –
CCCCCCCCCCCC[N+](C)(C)CC(=O)[O-] | – | inactive | – | – | – | inactive | – | inactive | – | -3.41% | –
CCc1nn(CCCN2CCN(c3cccc(Cl)c3)CC2)c(=O)n1CCOc1ccccc1 | – | 8.49 µM (active) | inactive | inactive | – | inactive | 8.49 µM (active) | – | inactive | – | –
O=C1NCCN1 | – | inactive | – | – | inactive | inactive | – | inactive | inactive | 4.04% | inactive
Oc1ccc(Nc2ccccc2)cc1 | – | 19.5 µM (active) | – | inactive | – | – | 19.5 µM (active) | inactive | inactive | – | –
CC(=O)Oc1ccc2c(c1)CC[C@@H]1[C@@H]2CC[C@]2(C)[C@@H](O)CC[C@@H]12 | – | – | inactive | inactive | – | inactive | 16.9 µM (active) | inactive | – | – | inactive
CNCCCC1c2ccccc2C=Cc2ccccc21 | – | inactive | – | – | 23.9 µM (active) | – | 23.9 µM (active) | 23.9 µM (active) | 23.9 µM (active) | – | inactive
CCC(Cc1ccccc1)(C(=O)c1ccc(N2CCOCC2)cc1)N(C)C (centres undefined) | – | – | inactive | inactive | – | inactive | – | inactive | inactive | – | inactive
O=C(Nc1ccccc1)Nc1ccccc1 | inactive | – | inactive | – | inactive | inactive | – | inactive | inactive | – | inactive
CC(C)C(OC(=O)c1ccccc1)C(C)(C)COC(=O)c1ccccc1 (centres undefined) | inactive | – | inactive | – | inactive | inactive | – | inactive | inactive | – | inactive

Structure (SMILES) | Potency [1] | Potency [2] | Potency [3] | Potency [4] | Potency [5] | Potency [6] | Potency [7] | Potency [8] | Potency [9] | max response [7] | Potency [10]
Fc1ccccc1[C@@H](F)COC1CCC(Nc2ncnc3[nH]ncc23)CC1 (some centres undefined) | – | – | inactive | – | inactive | inactive | 24.5 µM (active) | inactive | inactive | – | inactive
C(=C\c1ccccc1)/CN1CCN(C(c2ccccc2)c2ccccc2)CC1 | inactive | – | inactive | – | – | inactive | – | inactive | inactive | – | –
NC(=O)N(O)[C@@H]1C=C[C@H](Oc2cccc(Oc3ccc(F)cc3)c2)C1 | 43.6 µM (active) | – | – | – | 38.9 µM (active) | inactive | 19.5 µM (active) | inactive | 38.9 µM (active) | – | –
N#C/C(=C1\SCC(c2ccccc2Cl)S1)n1ccnc1 (centres undefined) | inactive | – | inactive | inactive | – | inactive | – | inactive | inactive | – | inactive
O=C(N[C@@H](c1ccccc1)[C@@H]1CCCCN1)c1cccc(C(F)(F)F)c1Cl | – | – | – | – | 34.7 µM (active) | – | 24.5 µM (active) | 43.6 µM (active) | – | – | inactive
O=[N+]([O-])c1cccc(S(=O)(=O)NCCNS(=O)(=O)c2cccc([N+](=O)[O-])c2)c1 | – | inactive | inactive | inactive | – | inactive | – | inactive | inactive | -6.21% | inactive
COc1cc2c(N3CCN(C(=O)Nc4ccc(OC(C)C)cc4)CC3)ncnc2cc1OCCCN1CCCCC1 | – | – | inactive | inactive | 26.8 µM (active) | inactive | 9.52 µM (active) | inactive | – | – | –
Cc1ccc(Nc2nccc(N(C)c3ccc4c(C)n(C)nc4c3)n2)cc1S(N)(=O)=O | – | 1.9 µM (active) | inactive | inactive | inactive | inactive | 1.34 µM (active) | inactive | inactive | – | inactive
CC1CC(=O)NN=C1c1ccc(NCC(C)(C)NCC(O)COc2cc(Cl)ccc2C#N)cc1 (centres undefined) | inactive | – | inactive | – | inactive | inactive | – | inactive | inactive | – | inactive
COCc1c(C(C)C)nc(C(C)C)c(/C=C/[C@@H](O)C[C@@H](O)CC(=O)O)c1-c1ccc(F)cc1 | inactive | – | inactive | inactive | – | – | – | – | 301 nM (active) and 4.32 µM (active) | – | –
CCCCC(=O)O[C@]1(C(=O)CO)[C@@H](C)C[C@H]2[C@@H]3CCC4=CC(=O)C=C[C@]4(C)[C@@]3(F)[C@@H](O)C[C@@]21C | 54.9 µM (active) | – | inactive | – | inactive | inactive | – | inactive | – | – | –
COc1cc2ncnc(Nc3ccc(F)c(Cl)c3)c2cc1OCCCN1CCOCC1 | – | 9.52 µM (active) | – | 23.9 µM (active) | 23.9 µM (active) | – | 10.7 µM (active) | 23.9 µM (active) | 23.9 µM (active) | – | –
CCCCN(CCCC)C(=S)SSC(=S)N(CCCC)CCCC | – | 48.5 µM (active) | inactive | inactive | inactive | inactive | 38.5 µM (active) | inactive | inactive | – | –
CCCCC1C(=O)N(c2ccccc2)N(c2ccc(O)cc2)C1=O (centres undefined) | – | – | – | – | 10.7 µM (active) | inactive | – | 16.9 µM (active) | – | – | inactive
O=C(Nc1ccc([N+](=O)[O-])cc1)Nc1ccc([N+](=O)[O-])cc1 | 13.4 µM (active) | – | inactive | inactive | 23.9 µM (active) | inactive | 7.56 µM (active) | – | – | – | –
CCCCCCCCCCCC[N+](C)(C)CCCS(=O)(=O)[O-] | – | inactive | – | inactive | inactive | inactive | – | inactive | inactive | -0.977% | inactive
CC(=O)OCC(=O)[C@H]1CC[C@H]2[C@@H]3CCC4=CC(=O)CC[C@]4(C)[C@H]3CC[C@]12C | – | – | inactive | inactive | inactive | 9.52 µM (active) | – | inactive | inactive | – | inactive
Nc1nccs1 | – | inactive | – | inactive | inactive | inactive | – | inactive | – | -15.6% | inactive
CN1CCN(CCCN2c3ccccc3Sc3ccc(S(=O)(=O)N(C)C)cc32)CC1 | – | – | – | 23.9 µM (active) | 26.8 µM (active) | – | – | – | 26.8 µM (active) | – | inactive
CCOC(=O)CC(=O)C(=O)OCC | – | – | inactive | – | inactive | inactive | 43.6 µM (active) | inactive | inactive | – | –
CC1=C(C=O)C(C)(C)CCC1 | – | – | – | inactive | inactive | – | – | inactive | inactive | – | inactive
